# Sampled rows, rich in hits. Any-hit rate of the full collection: about 19%.
# TDP1 cell CPT: DT40-hTDP1 cell growth loss with CPT | chicken DT40 Tdp1-/-;hTDP1 cells + 20 nM CPT, ATP luminescence, 48 h | Potency, µM (top dose mostly 46.2 µM), actives largely listed as inhibitors | 12% of 420,000 active | AID 686979; also: nearly all actives have a fitted effect of over 55% in size
#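 Chicken DT40 Tdp1-/- cells complemented with human TDP1, 400 cells/well, exposed to compounds plus 20 nM camptothecin for at least 48 h at 37 C; viability read as ATP content by CellTiter-Glo luminescence.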
# TDP1 cell noCPT: qHTS for Inhibitors of human tyrosyl-DNA phosphodiesterase 1 (TDP1): qHTS in cells in absence of CPT; AID 686978, 2013; DT40 Tdp1-/- hTDP1 cells, no CPT, ATP luminescence, 48 h; 15% of 420,000 active; Potency, µM (top dose mostly 46.2 µM), hits mostly inhibitors; also: nearly all actives have a fitted effect of over 55% in size
#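 Chicken DT40 Tdp1-/- cells complemented with human TDP1, screened without camptothecin (DMSO vehicle only), 400 cells/well. Compounds pin-transferred, cells incubated at 37 °C for at least 48 hr. Growth read as ATP-dependent luminescence (CellTiter-Glo, 30 min at RT).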
# HT1080 IDH1KD tx: kills HT-1080 cells with IDH1 knockdown. HT-1080 IDH1 knockdown viability, ATP luminescence, 48 h. Potency, µM (series often up to 46.1 µM), most hits filed as cytotoxic. 2% of 360,000 active. AID 686971
#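 After a 2 h attachment period, IDH1KD HT-1080 cells took pin-transferred compound for 48 h at 37 °C; ATP-based luminescence after 10 min room-temperature reagent incubation reported viability.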
# IL1B secr inh: inflammasome signaling inhibition, IL-1 beta readout | THP-1 LPS/ATP IL-1B secretion, AlphaLISA, 16 h; hits give low values | activity change, % at 57.5 µM | 4.7% of 360,000 active | AID 743279; in the data active = activity change below about -50%; inconclusive = mostly about -30% to -49%
#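 THP-1 cells pretreated 1 hr with compounds (up to 57.5 uM final), then stimulated with LPS (250 ng/mL final) plus ATP (1.25 mM final); secreted IL-1B measured by AlphaLISA after 16 hr, decreased signal indicating inhibition.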
# ELG1 repair inh: ELG1-dependent DNA repair inhibition | AID 504467 | Potency, µM (top dose mostly 46.1 µM), hits mostly inhibitors | HEK293T ELG1-luciferase reporter, luminescence, 16 h; DNA damage induced by 5-fluorouridine | 2.3% of 330,000 active; also: nearly all actives have a fitted effect of over 55% in size
#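 Reporter activity after DNA damage by 5-fluorouridine is monitored. Compound-treated cells incubate 16 hr at 37 °C, then ONE-Glo is added for 30 min before luminescence reading.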
# HT1080NT lethal: kills 2HG-producing HT-1080-NT fibrosarcoma cells; HT-1080-NT fibrosarcoma viability, CellTiter-Glo ATP luminescence, 48 h; Potency, µM (top dose mostly 46.1 µM), most hits filed as cytotoxic; 1.6% of 360,000 active; AID 686970;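 also: NT is the 2HG producing partner of a matched IDH1 knockdown line; nearly all actives have a fitted effect of over 55% in size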
#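 750 cells/well, RPMI + 5% FBS; 2 h settle, compound pin-transfer, 48 h at 37 degrees C. CellTiter-Glo 10 min RT, luminescence. Normalized to DMSO and media-only wells.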
# Numbers stand for hits; 0 = inactive; ? = inconclusive; - = no result shown; ! = repeats disagree; [ ] = dose if it differs, or a comment. Unless noted, calls follow the shape of the dose curve; as a rule, active = well fitted curve in the direction sought with a large enough effect; inconclusive = small, poorly fitted or top-dose-only effect, or another doubt; inactive = no such curve, though single readings can be large; an effect the other way counts as inactive or inconclusive.
SMILES,TDP1 cell CPT,TDP1 cell noCPT,HT1080 IDH1KD tx,IL1B secr inh,ELG1 repair inh,HT1080NT lethal
CCCC(C(=O)NC(C)(C)C)N(CC1CCCO1)C(=O)CNS(=O)(=O)c1ccc(F)cc1 (centres undefined),0,0,0,0,0,0
CNC(=O)NC(=O)CSc1nc2cc(C(=O)OC)ccc2c(=O)n1-c1ccccc1,0,0,0,0,0,0
CC(C)(C)c1ccc(-c2noc(CCC(=O)NCc3ccco3)n2)cc1,18.4µM,25.9µM,?,-57.1,0,?
Cc1ccc(NC(=O)Nc2nnc(N(CC(C)C)CC(C)C)s2)cc1Cl,9.2µM,16µM,-,-,-,-
C/C=C/C(=O)N[C@@H]1c2ccccc2CC[C@@H]1OCc1ccccc1,0,0,0,0,0,0
Cn1nnc2cc(NC(=O)Nc3ccccc3F)ccc21,?,16µM,0,?,-,0
Cc1cc(C)c(Cn2c(=O)n(CCCCC(=O)NCc3ccccc3Cl)c(=O)c3ccccc32)c(C)c1,0,0,-,-,-,-
COc1ccc(NC(=O)c2ccc3ccccc3c2OC)cc1,?,?,0,0,-,0
CN(CCCNC(=O)CSc1cc(=O)n(C)c2cc(Cl)ccc12)Cc1ccccc1,?,0,21µM,?,?,?
COc1ccc(NC(=O)CC(C)S(=O)(=O)c2cc3c(cc2C)NC(=O)CO3)cc1OC (centres undefined),0,0,-,-,-,-
CC12CCC(=O)N1C(C(=O)Nc1nc(-c3cc(F)ccc3F)cs1)CS2 (centres undefined),0,?,0,0,0,0
O=C(NCc1ccccc1)c1nc(S(=O)(=O)Cc2ccc(F)cc2)ncc1Cl,1.3µM,1.5µM,-,-,-,-
Cc1c(NC(=O)Nc2ccccc2Cl)c(=O)n(-c2ccccc2)n1C,0,0,0,0,0,0
CCCCCCC(=O)N(O)C1CC(=O)N(c2ccc(C)cc2)C1=O (centres undefined),2.9µM,5.8µM,0,0,?,0
COc1ccc([C@H]2CC(=O)C=C(c3cccc(Cl)c3O)C2)cc1OC,?,?,0,0,?,0
O=[N+]([O-])c1ccc(Nc2nc(N/N=C\c3ccc4c(c3)OCO4)nc(N3CCCCC3)n2)cc1,20.6µM,16.4µM,0,?,?,0
CC(O)[C@@H]1NC(=O)[C@H](Cc2ccccc2)NC(=O)[C@H](C(C)O)NC(=O)[C@H](CCCCN)NC(=O)[C@H](Cc2c[nH]c3ccccc23)NC(=O)[C@H](Cc2ccccc2)NC(=O)[C@H](Cc2ccccc2)NC(=O)[C@H](CC(N)=O)NC(=O)[C@H](CCCCN)NC(=O)[C@@H](NC(=O)CNC(=O)[C@H](C)N)CSSC[C@@H](C(=O)O)NC(=O)[C@H](CO)NC1=O (some centres undefined),0,0,-,-,-,-
COc1cccc(CNC(=O)[C@@H]2CCCN2C(=O)[C@H]2CCCCN2C(=O)c2ccc(Cl)cc2)c1,?,?,0,0,-,0
CC(=Cc1ccccc1)C(=O)c1ccccc1,?,?,0,0,-,0
COc1ccccc1NC(=O)c1cc(S(=O)(=O)NCCC2=CCCCC2)ccc1F,23µM,?,-,-,-,-
COc1ccc(OC)c(CNC(=O)c2ccc(C)c(NC(=O)c3nsc4ccccc34)c2)c1,18µM,?,-,-,-,-
Oc1ccc(C[C@H]2CNC(=S)N2CC2CCCN2C[C@H](Cc2ccc(O)cc2)N2C[C@H](Cc3ccccc3)N(CC3CCCCC3)C2=S)cc1 (some centres undefined),16.4µM,16.4µM,0,-72.0,-,0
Cc1cc(C(=O)N/N=C/c2ccc3c(c2)OCO3)c2ccccc2n1,2.31µM,2.06µM,4.11µM,0,?,?
CCN1CCN(C(=O)CNC(=O)c2nn(-c3ccc(OC)cc3)c(=O)c3ccccc23)CC1,0,0,0,0,?,0
Cc1ccc(CNC(=O)c2ccc(CSCc3ccc(Cl)cc3)o2)cc1,?,16.4µM,-,-,-,-
SMILES,TDP1 cell CPT,TDP1 cell noCPT,HT1080 IDH1KD tx,IL1B secr inh,ELG1 repair inh,HT1080NT lethal
CCN(C(=O)COC(=O)c1cccc2ccccc12)c1c(N)n(Cc2ccccc2)c(=O)[nH]c1=O,0,0,0,?,-,0
CCCCC(=O)NC(=S)Nc1cccc(NC(=O)c2ccco2)c1,0,0,0,0,?,0
COc1ccc(Cl)cc1-c1nc(-c2ccc(NC(=O)c3ccncc3)cc2)no1,?,10µM,0,0,-,?
O=C(C1CCN(S(=O)(=O)c2cccnc2)CC1)N1CCN(c2ccccc2Cl)CC1,?,21µM,0,0,-,0
CCOc1ccc(NC(=O)Cn2nnc(C(=O)NCCc3ccccc3)c2N)cc1,0,0,-,-,-,-
COc1ccc(C(=O)N=c2sc3c(C)ccc(OC)c3n2C)cc1,3.3µM,4.1µM,0,0,?,0
CC(C)N(C(=O)CN1CCN(C(=O)C2COc3ccccc3O2)CC1)C(C)C (centres undefined),0,?,0,0,0,0
Cc1nc(-c2ccc(C)c(N3CCN(C(=O)Nc4cccc(Cl)c4C)CC3)c2)no1,?,16µM,-,-,-,-
CCC(C)Sc1cc(-c2nc3ccccn3c2NC2CCCCC2)ccc1OC (centres undefined),11.6µM,14.6µM,18.4µM,-91.3,?,25.9µM
CCOc1ccc(N(CC(=O)NCCSCc2ccco2)S(=O)(=O)c2ccc(F)cc2)cc1,?,21µM,0,0,0,0
CCc1ccc2c(c1)NC(=O)C2(C)Cc1ccc(C(F)(F)F)nc1 (centres undefined),?,?,0,0,-,0
COc1ccc(Br)cc1Cn1nnc(C(=O)Nc2ccc3c(c2)OCCO3)c1N,?,26µM,?,0,0,?
Oc1ccc(N=Cc2ccc(OCc3ccccc3)cc2)cc1,21µM,21µM,?,0,?,?
CN1CCN(NS(=O)(=O)c2ccc(Cl)cc2)CC1,0,0,0,0,0,0
O=C(N/N=C/c1c(F)c(F)c(F)c(F)c1F)c1cc(-c2ccccc2)nc2ccccc12,?,0,0,0,0,0
CSc1ncc(Cl)c(C(=O)Nc2ccc(S(=O)(=O)Nc3nccc(C)n3)cc2)n1,?,10µM,?,0,?,?
CCn1cc(S(=O)(=O)N2CCc3ccccc3C2)cn1,0,0,0,0,0,0
C=CCOC(=O)COc1ccc2c3c(c(=O)oc2c1)CCCC3,0,0,0,0,-,0
COc1cc(-c2nnc(SCC(=O)Oc3ccccc3Cl)o2)cc(OC)c1OC,0,0,-,-,-,-
Cc1nnnn1/C(=C\c1ccccc1)C(=O)OCC(=O)Nc1cccc(S(=O)(=O)N(C)C)c1,10.3µM,7.31µM,?,0,?,?
CCc1nc2c(OCCn3cccc3)cccn2c1N(C)C(=O)c1ccco1,0,0,0,0,-,0
Cc1cc(C)c(S(=O)(=O)N2CCN(c3ccccc3)CC2)c(C)c1,?,?,0,0,0,0
CCOC(=O)C1CCCN(C(=O)CN2C(=O)c3ccccc3S2(=O)=O)C1 (centres undefined),0,0,0,0,0,0
O=C(c1cccs1)N1CCC(c2nc(-c3ccc(S(=O)(=O)N4CCOCC4)cc3)no2)CC1,?,18.4µM,0,0,?,0
COCCn1c(C)c(C)c2c(NCCc3ccccc3)ncnc21,23µM,16µM,0,0,?,0
COc1cccc(N2CCc3c(C)nc4ccc(Cl)cc4c32)c1,10µM,7.3µM,21µM,-96,23µM,?
O=C(Nc1ccc(F)c(Cl)c1)c1csc([C@@H]2C[C@H](O)[C@@H](CO)O2)n1,?,0,0,0,-,0
